Compound activity deposited in PubChem BioAssay by National Center for Advancing Translational Sciences (NCATS).
The list is not random: actives were taken first. Their share in the collection is about 1.2%.
NPSR antag – qHTS Assay for Antagonists of the Neuropeptide S Receptor: cAMP Signal Transduction; Q6W5P4; hit rate 1% among 220,000; Potency, µM (series often up to 38.3 µM), hits mostly inhibitors; CHO-NPSR cells, cAMP TR-FRET, antagonist mode; further: nearly all actives have a fitted effect of over 50% in size
rTrxR1 inhibitor – qHTS Assay for Inhibitors of Mammalian Selenoprotein Thioredoxin Reductase 1 (TrxR1): qHTS. Thioredoxin reductase 1, cytoplasmic (Rattus norvegicus), O89049. recombinant rTrxR1, NADPH fluorescence consumption, selenite substrate. Potency, µM (series often up to 114 µM), most hits filed as inhibitors. hit rate 1% among 390,000; further: nearly all actives have a fitted effect of over 65% in size
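Rat TrxR1 (90 nM in the dispensed reagent) was pre-reduced with 400 uM NADPH for 5 min at room temperature, then incubated with compound for 15 min. After 400 uM selenite was added, NADPH fluorescence (Ex 340/Em 450 nm) was followed for 8 min.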
TrxR1 substrate – qHTS Assay for Substrates of Mammalian Selenoprotein Thioredoxin Reductase 1 (TrxR1): qHTS; Potency, µM (series often up to 114 µM); Thioredoxin reductase 1, cytoplasmic (Rattus norvegicus), O89049; hit rate 0.01% among 390,000; purified TrxR1 substrate turnover, NADPH consumption readout; further: nearly all actives have a fitted effect of over 50% in size
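Rat TrxR1, dispensed at 90 nM, was prereduced with 400 uM NADPH (final) for 5 min at ~22 deg C, then incubated with compound 15 min before 400 uM selenite. A first-read NADPH fluorescence drop versus no-compound background flagged substrates.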
GALK inhibitor – qHTS Assay for Inhibitors of Human Galactokinase (GALK) | P51570 | Purified GALK, Kinase-Glo residual ATP luminescence | Potency, µM (series often up to 57.5 µM), most hits filed as inhibitors | hit rate 0.007% among 270,000 | AID 1868, 2009
Target sequence (P51570 whole entry, looked up): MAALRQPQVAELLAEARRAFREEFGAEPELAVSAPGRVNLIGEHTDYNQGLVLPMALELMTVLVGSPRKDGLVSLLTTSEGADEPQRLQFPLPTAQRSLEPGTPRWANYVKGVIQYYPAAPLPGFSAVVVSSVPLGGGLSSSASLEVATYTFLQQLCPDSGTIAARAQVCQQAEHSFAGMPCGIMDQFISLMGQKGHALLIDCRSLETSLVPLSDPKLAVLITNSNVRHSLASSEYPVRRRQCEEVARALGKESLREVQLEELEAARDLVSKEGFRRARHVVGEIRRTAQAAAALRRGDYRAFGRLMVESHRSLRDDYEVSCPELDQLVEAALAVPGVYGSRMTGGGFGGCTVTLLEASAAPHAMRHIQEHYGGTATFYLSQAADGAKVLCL
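Compounds were pin-transferred into ATP buffer (35 uM final), then GALK plus galactose (5 nM, 100 uM final) was added. After 1 h at room temperature, Kinase-Glo Plus was added and luminescence read after 10 min.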
Numbers stand for hits; n = inactive; u = inconclusive; x = no result shown; ! = not active in a repeat; [ ] = remark or other dose. The call rests on the fitted dose curve; in most records, active means well fitted curve in the direction sought with a large enough effect; inconclusive means small, poorly fitted or top-dose-only effect, or another doubt; inactive means no such curve, though single readings can be large; an effect the other way counts as inactive or inconclusive.

SMILES | NPSR antag | rTrxR1 inhibitor | TrxR1 substrate | GALK inhibitor
COc1cc(N2C(=O)C=CC2=O)ccc1N1C(=O)C=CC1=O | x | 0.501µM | n[11.4 µM] | x
N#C/C(=C\c1cccs1)C(=O)c1ccccc1Cl | n | 13µM | n | n
CCn1c(SCC(=O)Nc2cccc(NC(C)=O)c2)nnc1-c1ccco1 | x | n | n[0.0914 µM] | n
Cc1ccc(N(CN2C(=O)C3CC=CCC3C2=O)C(=O)c2ccco2)cc1Cl (stereo unspecified) | n[7.67 µM] | 14.1µM | n | n
Cc1ccc(CNC(=O)CCCOc2cc(=O)n(C)c3ccccc23)o1 | n | 40µM | n | n
CC(=O)Nc1ccccc1-c1ccccc1[N+](=O)[O-] | x | n[2.29 µM] | n[2.29 µM] | x
COc1ccc(Cl)cc1NC(=O)Cn1c(=O)n(Cc2ccc(F)cc2)c(=O)c2cccnc21 | x | n | n | x
O=C1c2c(O)cc(O)cc2OC(c2ccc(O)c(O)c2)C1O (stereo unspecified) | n | u | n | x
O=C(CCN1CCCC1Cc1ccccc1)c1ccc2c(c1)OCCO2 (stereo unspecified) | u | 0.32µM | n | n
COC(=O)c1cc(C#N)c(=O)[nH]c1C | n | n | n | n
Cc1ccc(S(=O)(=O)CCC(=O)Oc2ccc3c(C)cc(=O)oc3c2)cc1 | x | 71µM | n | x
CC(CN1c2ccccc2Sc2ccccc21)N(C)C (stereo unspecified) | n | 11.9µM! | n | n
Cc1ccc2nc(N3C(=O)C(O)=C(C(=O)c4ccco4)C3c3cccs3)sc2c1 (stereo unspecified) | 7.94µM | u | n | n
O=C(/C=C/c1cccc([N+](=O)[O-])c1)Nc1cccc(NC(=O)c2ccco2)c1 | n | n | n | n
Cc1c(C#N)c(NC(=O)CCl)n(Cc2ccc(F)cc2)c1C | n | u | n | n
NS(=O)(=O)c1ccc2c(c1)C(=NO)c1cc(S(N)(=O)=O)ccc1-2 | x | n | n | n
N#Cc1ncc(Br)cn1 | x | n | n | x
CN(C)/[N+]([O-])=N/Oc1ccc([N+](=O)[O-])cc1C(F)(F)F | x | n | n[0.457 µM] | x
COc1ccc(C(C)=O)cc1COc1ccccc1[N+](=O)[O-] | n | 35.5µM | n | n
O=C(Nc1cccc2cccnc12)OC(Cl)(Cl)Cl | x | n | n | x
O=C(Nc1ccc(-c2nc3ncccc3o2)cc1)c1ccco1 | n | 40µM | n | n
CC1=C(C(=O)Nc2cccnc2)C(c2ccc(Cl)cc2)n2nc(SCc3ccccc3)nc2N1 (stereo unspecified) | x | n | n[2.29 µM] | x
O=C1OC(Nc2nc(-c3ccc(F)cc3)cs2)c2ccccc21 (stereo unspecified) | x | 56µM | n | n
O=C(Nc1cc(Cl)ccc1Cl)c1cc(S(=O)(=O)N2CCc3ccccc3C2)ccc1F | x | n | n | x
CC1(C)CC(=O)C2=C(C1)N(c1ccccc1)C(N)=C(C#N)C2c1cccnc1 (stereo unspecified) | n | 79.4µM | n | n
SMILES | NPSR antag | rTrxR1 inhibitor | TrxR1 substrate | GALK inhibitor
Cc1ccc(N/C(N)=N/c2nc(C)cc(N3CCCCC3)n2)c(C)c1 | 10µM | n | n | n
CS(=O)(=O)c1nc(-c2ccccc2)cc(C(F)(F)F)n1 | 10µM | 17.8µM | n | n
Cc1oc(-c2cccc(Cl)c2)nc1Cn1c(SCc2ccc(F)cc2)nc2cccnc21 | x | n | n | x
Cc1ccnc(SCc2cc(=O)c(OC(=O)c3ccc(Br)o3)co2)n1 | n | u | n | n
Cn1c(SCC(=O)N/N=C/C=C/c2ccccc2[N+](=O)[O-])nc2ccccc21 | n | n | n | x
O=C(C[n+]1ccccc1)c1cccc([N+](=O)[O-])c1 | x | n | n | x
O=C(O)c1c[nH]c2ccc([N+](=O)[O-])cc2c1=O | x | n | n | x
Cc1ccc(-c2cc(-c3ccc(F)cc3)c(C#N)c(N)n2)o1 | n | 16µM | n | x
CN1CCOc2cc(S(=O)(=O)N3CCN(c4nc(-c5cccs5)nc5ccccc45)CC3)ccc21 | x | n | n | x
O=[N+]([O-])c1ccc(Nc2nc(NCCN3CCOCC3)nc(Nc3ccc(Cl)cc3)n2)cc1 | x | n | n | x
CN1CCN/C1=C(/C(Cl)=C(Cl)Cl)[N+](=O)[O-] | n | 3.16µM | n | n
Cc1ccc(S(=O)(=O)N2CCN(CCc3ccccc3)CC2)c(C)c1 | x | n | n | x
CCNc1ccc(Br)cc(C(=O)/C=C/c2ccc(Cl)cc2Cl)c1=O | n | 8.9µM | n | n
O=C1OC(Nc2nc3ccccc3s2)c2ccccc21 (stereo unspecified) | n | n | n | n
O=C(CS(=O)c1ccccc1[N+](=O)[O-])Oc1ccc(Br)cc1 (stereo unspecified) | n | u | n | n
O=C(COc1ccccc1C(=O)OCC(=O)N1CCOCC1)Nc1ccc(Br)cc1 | x | n | n | x
COc1ccccc1OCCN1CSC(=S)N(C)C1 | 3.2µM | u | n | x
Cc1cc(=O)oc2c(CN3CCCC3)c(O)ccc12 | x | 18µM | n | n
O=C(CCN1CCCCC1)c1ccc2c(c1)OCCO2 | n | 0.32µM | n | n
CCCCOC(=O)c1cccc(NC(=O)c2cc3ccccc3o2)c1 | x | n | n | x
CNc1ccc(Br)cc(C(=O)/C=C/c2cc(OC)ccc2OC)c1=O | n | 35µM | n | n
NC(=O)c1ccsc1NC(=O)C1CCCN1S(=O)(=O)c1ccc(Cl)cc1 (stereo unspecified) | n | n | n | n
CCCCc1nc(S(=O)(=O)c2ccc(Cl)cc2)c(N2CCOCC2)o1 | n | 1.58µM | n[11.4 µM] | n
COc1ccc(NC(=O)Cn2c(SCc3ccc(C)cc3)nc3cccnc32)cc1OC | x | n | n | x
CC1CCN(S(=O)(=O)c2ccc3c(ccn3CC(=O)NCc3ccc(N(C)C)cc3)c2)CC1 | x | n | n | x
CCOC(=O)c1ccc(-n2c(CCC(=O)O)ccc2-c2cccs2)cc1 | n | u | n | n
O=C(c1ccc(Cl)cc1)C(CN1CCCC1)c1ccccc1 (stereo unspecified) | x | 35µM | n | n
Cc1cc(C)c(S(=O)(=O)ON2C(=O)c3ccccc3C2=O)cc1C | n | 3.5µM | n | n
COC(=O)Cn1c(C)nc([N+](=O)[O-])c1Br | n | 16µM | n | n
